Calls of active or inactive are those of the source. The call rests on the fitted dose curve; in most records, active means well fitted curve in the direction sought with a large enough effect; inactive means no such curve, though single readings can be large or run the other way.

This assay addresses Lysosomal alpha-glucosidase (Homo sapiens) (UniProt P10253). The assay is described as follows: qHTS Assay for Inhibitors and Activators of N370S glucocerebrosidase as a Potential Chaperone Treatment of Gaucher Disease: Alpha-Glucosidase Counterscreen for Probe SAR. The note with it: purified human alpha-glucosidase, 4-MU fluorogenic substrate. An excerpt: NIH Chemical Genomics Center [NCGC] NIH Molecular Libraries Probe Production Centers Network [MLPCN] MLPCN Grant: MH086442-01 Assay Submitter (PI): Wei Zheng Glucocerebrosidase (GC) catalyzes the hydrolysis of beta-glucocerebroside to glucose and ceramide in lysosomes. Mutations in the glucocerebrosidase gene result in Gaucher disease, an autosomal recessive lysosomal storage disorder. Many of the mutations encountered in patients with Gaucher disease are missense alterations that may cause misfolding, decreased stability and/or mistrafficking of this lysosomal protein. […] These inhibitors include iminosugar analogs and three non-iminosugar inhibitors identified from a previous HTS of 62,000 compounds with the wild type recombinant enzyme. However, the enhancement of enzyme activity by the chaperone action of an enzyme inhibitor must be balanced against the direct inhibition of the enzyme. An enzyme activator could also function as a chaperone by binding to the enzyme and helping to correct its misfolding and mistrafficking. While activators for GC have not yet been identified, they may have better therapeutic potential than inhibitors. Therefore the discovery and development of chemical activators may provide a new strategy for the chaperone therapy. To characterize compound selectivity, selected hits from the primary screen were screened against purified alpha-glucosidase, a related sugar hydrolase. Alpha-glucosidase is responsible for hydrolysis of terminal, non-reducing 1,4-linked alpha-D-glucose residues with release of alpha-D-glucose.
NCGC Assay Protocol Summary: This is a fluorogenic enzyme assay with 4-methylumbelliferyl-alpha-D-[…] as the substrate and human alpha-glucosidase as the enzyme preparation. Upon the hydrolysis of this fluorogenic substrate, the resulting product, 1. 4-methyllumbelliferone, can be excited at 365 nm and emits at 440 nm which can be detected by a standard fluorescence plate reader. Data were normalized to the controls for basal activity (without enzyme) and 100% activity (with enzyme). The AC50 values were determined from concentration-response data modeled with the standard Hill equation. Assay buffer: 50 mM citric acid (titrated with potassium phosphate to pH 5.0), 0.005% Tween-20, pH 5.0. (pH 5.0 is an optimal condition for this enzyme assay) 1536-well assay protocol for the human alpha-glucosidase: (1) Add 2 ul/well of enzyme (4 nM final) (2) Add 23 nL compounds in DMSO solution. The final titration was 0.7 nM to 77 uM. (3) Add 1 ul of substrate (400 uM final) (4) Incubate at room temperature for 20 min. (5) Add 2 ul stop solution (1M NaOH and 1M Glycine mixture, pH 10) (6) Detect the assay plate in a ViewLux plate reader (PerkinElmer) with Ex=365 nm and Em=440nm. Keywords: Alpha-glucosidase, Pompe Disease, pharmacological chaperone, chaperone therapy, high throughput screening, alpha-glucosidase inhibitor, MLSMR, MLSCN, NIH Roadmap, qHTS and NCGC
In general terms: In qHTS, concentration-response curves come from the screen itself.
For `C#Cc1ccc(NC(=O)c2cnn3c(C)cc(C)nc23)cc1`, the max response was -2.48% (inactive).

With `O=C(Nc1ccc2c(c1)CCC2)c1cnn2c1NC(=C1CC1)C=C2C(F)F`, the max response was -4.43% (inactive).

Take `C=C1C=C(C(F)F)n2ncc(C(=O)Nc3ccc(C(C)CC)cc3)c2N1` (stereo unspecified): the max response is -2.76% (inactive).

Consider `O=C(Nc1ccccc1Sc1ccccc1)c1cnn2c1NC(=C1CC1)C=C2C(F)F`, for which the max response is -18.1% (inactive).

`O=C(Nc1ccccc1Sc1ccccc1)c1cnn2c1NC(=C1CC1)C=C2C(F)(F)F`: the max response is -11.4% (inactive).

For the molecule `O=C(NC1CCCCC1)c1cnn2c1NC(=C1CC1)C=C2C(F)F`, the max response was -3.85% (inactive).
